# Reference: article PMC7862700, “An all-to-all approach to the identification of sequence-specific readers for epigenetic DNA modifications on cytosine”
# Assays:
# Test in all cases: DAPPL (digital affinity profiling via proximity ligation, sequencing); 10 mM Tris-HCl pH 7.5, 50 mM NaCl, 1 mM DTT, 4% glycerol, room temperature, 30 min; GST-TFs on glutathione beads, 16-mer random dsDNA library, 0.1% formaldehyde crosslink after washing; high values mean tight binding
# FEV = biological target: T1, FEV (Homo sapiens, UniProt Q99581 1-238); details: protein: recombinant; tags: N-terminal GST; dsDNA, one strand shown
# T1 sequence: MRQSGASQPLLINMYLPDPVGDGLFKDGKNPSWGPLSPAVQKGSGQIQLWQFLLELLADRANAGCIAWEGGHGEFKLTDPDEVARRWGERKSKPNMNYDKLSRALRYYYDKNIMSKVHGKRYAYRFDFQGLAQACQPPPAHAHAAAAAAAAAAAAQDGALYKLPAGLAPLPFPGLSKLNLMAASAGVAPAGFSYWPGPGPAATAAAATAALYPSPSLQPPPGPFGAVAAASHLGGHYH
# In short: (§1)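 In yeast, human transcription factors were expressed with a GST fusion, then pulled down on glutathione beads and given DNA barcodes. Pooled with a tag-only sample, they were exposed to 200 nmole of a 16-mer random double-stranded DNA library (Tris/NaCl/DTT/glycerol buffer, room temperature, 30 min), washed, crosslinked with 0.1% formaldehyde, proximity-ligated using BsaI/T4 ligase for 1 h at 37 °C, PCR-amplified and read on an Illumina NextSeq500. Each hexamer's frequency of reads for a factor, divided by the matching frequency for the tag-only sample, gives the binding signal.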
# ETV5 = ETV5 (Homo sapiens, UniProt P41161 1-510); details: protein: recombinant; tags: N-terminal GST; dsDNA, one strand shown
# Sequence of ETV5 (P41161 whole entry): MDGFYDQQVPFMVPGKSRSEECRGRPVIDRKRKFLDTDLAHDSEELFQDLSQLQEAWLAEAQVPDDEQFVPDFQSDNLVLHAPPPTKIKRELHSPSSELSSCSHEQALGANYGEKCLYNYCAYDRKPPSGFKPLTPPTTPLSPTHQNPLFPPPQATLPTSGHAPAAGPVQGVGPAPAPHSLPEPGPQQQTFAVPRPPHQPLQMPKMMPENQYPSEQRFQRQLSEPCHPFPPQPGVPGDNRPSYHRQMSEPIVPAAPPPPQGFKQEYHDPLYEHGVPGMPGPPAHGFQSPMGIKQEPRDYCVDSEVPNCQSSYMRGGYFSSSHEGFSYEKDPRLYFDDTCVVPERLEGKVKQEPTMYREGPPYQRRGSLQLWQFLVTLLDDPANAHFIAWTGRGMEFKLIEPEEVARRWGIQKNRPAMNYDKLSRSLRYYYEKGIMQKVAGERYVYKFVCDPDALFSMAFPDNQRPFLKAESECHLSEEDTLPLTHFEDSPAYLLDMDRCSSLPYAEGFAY
# In short: as §1
# HSF1 = HSF1 (Homo sapiens, UniProt Q00613 1-529); details: protein: recombinant; tags: N-terminal GST; chain copies: 3; dsDNA, one strand shown
# Sequence of HSF1 (Q00613 whole entry): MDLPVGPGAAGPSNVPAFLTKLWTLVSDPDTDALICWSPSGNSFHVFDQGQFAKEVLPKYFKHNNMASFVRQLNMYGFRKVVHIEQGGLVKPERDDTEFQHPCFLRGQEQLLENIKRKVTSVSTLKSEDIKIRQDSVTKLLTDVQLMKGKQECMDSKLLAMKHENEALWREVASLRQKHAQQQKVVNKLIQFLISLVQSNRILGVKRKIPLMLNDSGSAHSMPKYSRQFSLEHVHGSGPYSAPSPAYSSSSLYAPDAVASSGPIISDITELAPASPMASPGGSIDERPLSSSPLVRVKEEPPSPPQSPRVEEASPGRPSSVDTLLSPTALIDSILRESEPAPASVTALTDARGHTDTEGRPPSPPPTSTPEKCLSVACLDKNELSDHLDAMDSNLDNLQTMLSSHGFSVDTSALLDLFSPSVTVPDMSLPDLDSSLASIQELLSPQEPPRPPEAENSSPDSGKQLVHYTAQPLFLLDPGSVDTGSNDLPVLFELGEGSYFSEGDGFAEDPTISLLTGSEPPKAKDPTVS
# In short: as §1
# SPIC = biological target: T2, SPIC (Homo sapiens, UniProt Q8N5J4 1-248); details: protein: recombinant; tags: N-terminal GST; dsDNA, one strand shown
# T2 sequence: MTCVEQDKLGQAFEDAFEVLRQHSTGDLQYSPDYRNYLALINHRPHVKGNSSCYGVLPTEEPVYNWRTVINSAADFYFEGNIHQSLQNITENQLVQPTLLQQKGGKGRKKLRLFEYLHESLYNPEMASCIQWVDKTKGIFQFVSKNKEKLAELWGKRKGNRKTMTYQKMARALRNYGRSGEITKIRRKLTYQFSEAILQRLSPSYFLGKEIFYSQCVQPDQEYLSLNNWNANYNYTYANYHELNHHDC
# In short: as §1
# ELF4 = ELF4 (Homo sapiens, UniProt Q99607 1-663); details: protein: recombinant; tags: N-terminal GST; dsDNA, one strand shown
# Sequence of ELF4 (Q99607 whole entry): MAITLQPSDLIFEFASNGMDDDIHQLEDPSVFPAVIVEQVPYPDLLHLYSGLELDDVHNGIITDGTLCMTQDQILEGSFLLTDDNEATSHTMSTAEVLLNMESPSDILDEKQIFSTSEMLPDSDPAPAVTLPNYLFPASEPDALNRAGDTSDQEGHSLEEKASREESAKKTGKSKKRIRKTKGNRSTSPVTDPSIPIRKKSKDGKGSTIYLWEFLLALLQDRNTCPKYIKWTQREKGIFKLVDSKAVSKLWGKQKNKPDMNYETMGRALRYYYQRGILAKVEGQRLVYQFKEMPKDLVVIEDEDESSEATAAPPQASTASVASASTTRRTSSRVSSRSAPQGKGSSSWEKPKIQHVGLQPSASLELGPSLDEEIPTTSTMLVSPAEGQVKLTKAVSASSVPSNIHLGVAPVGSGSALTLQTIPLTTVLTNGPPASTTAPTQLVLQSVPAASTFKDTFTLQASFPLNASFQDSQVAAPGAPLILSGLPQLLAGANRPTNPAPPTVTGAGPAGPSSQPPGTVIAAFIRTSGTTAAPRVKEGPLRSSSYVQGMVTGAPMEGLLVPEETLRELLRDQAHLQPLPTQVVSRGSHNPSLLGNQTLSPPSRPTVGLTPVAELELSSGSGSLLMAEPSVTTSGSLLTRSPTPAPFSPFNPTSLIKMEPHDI
# In short: as §1
# ELK4 = biological target: T3, ELK4 (Homo sapiens, UniProt P28324-2 1-405); details: protein: recombinant; tags: N-terminal GST; dsDNA, one strand shown
# T3 sequence: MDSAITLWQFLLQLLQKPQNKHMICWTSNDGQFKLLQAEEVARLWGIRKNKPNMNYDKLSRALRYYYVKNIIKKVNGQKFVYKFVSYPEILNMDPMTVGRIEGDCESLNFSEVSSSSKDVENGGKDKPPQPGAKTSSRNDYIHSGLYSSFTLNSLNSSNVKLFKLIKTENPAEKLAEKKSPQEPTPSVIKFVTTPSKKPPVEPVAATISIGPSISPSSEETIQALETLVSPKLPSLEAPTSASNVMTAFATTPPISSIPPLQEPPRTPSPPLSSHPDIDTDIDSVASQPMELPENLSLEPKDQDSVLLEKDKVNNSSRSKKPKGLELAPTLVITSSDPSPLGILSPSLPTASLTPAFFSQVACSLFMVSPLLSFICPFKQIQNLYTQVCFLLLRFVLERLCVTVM
# In short: as §1
# ETV2 = biological target: T4, ETV2 (Homo sapiens, UniProt O00321 1-342); details: protein: recombinant; tags: N-terminal GST; dsDNA, one strand shown
# T4 sequence: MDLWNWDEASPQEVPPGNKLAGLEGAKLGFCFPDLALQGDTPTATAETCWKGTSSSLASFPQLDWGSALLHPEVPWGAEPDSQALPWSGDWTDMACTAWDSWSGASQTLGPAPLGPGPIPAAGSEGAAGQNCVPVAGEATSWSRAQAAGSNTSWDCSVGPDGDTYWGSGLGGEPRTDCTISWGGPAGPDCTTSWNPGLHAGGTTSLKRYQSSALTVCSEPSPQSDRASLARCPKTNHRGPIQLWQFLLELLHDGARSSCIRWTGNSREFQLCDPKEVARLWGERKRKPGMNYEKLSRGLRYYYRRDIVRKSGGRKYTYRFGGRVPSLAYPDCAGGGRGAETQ
# In short: as §1
# ELF3 = biological target: T5, ELF3 (Homo sapiens, UniProt P78545 1-371); details: protein: recombinant; tags: N-terminal GST; dsDNA, one strand shown
# T5 sequence: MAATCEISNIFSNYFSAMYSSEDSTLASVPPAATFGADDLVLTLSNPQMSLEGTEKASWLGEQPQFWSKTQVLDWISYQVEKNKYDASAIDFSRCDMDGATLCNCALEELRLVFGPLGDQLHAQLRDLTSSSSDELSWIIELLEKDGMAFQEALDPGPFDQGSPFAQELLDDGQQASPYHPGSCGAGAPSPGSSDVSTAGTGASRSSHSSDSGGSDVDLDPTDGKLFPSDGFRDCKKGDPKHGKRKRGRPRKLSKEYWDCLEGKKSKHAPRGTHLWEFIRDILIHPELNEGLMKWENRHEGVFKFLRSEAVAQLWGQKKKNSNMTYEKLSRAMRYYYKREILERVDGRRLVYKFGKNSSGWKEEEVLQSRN
# In short: as §1
# CRX = CRX (Homo sapiens, UniProt O43186 1-299); details: protein: recombinant; tags: N-terminal GST; dsDNA, one strand shown
# Sequence of CRX (O43186 whole entry): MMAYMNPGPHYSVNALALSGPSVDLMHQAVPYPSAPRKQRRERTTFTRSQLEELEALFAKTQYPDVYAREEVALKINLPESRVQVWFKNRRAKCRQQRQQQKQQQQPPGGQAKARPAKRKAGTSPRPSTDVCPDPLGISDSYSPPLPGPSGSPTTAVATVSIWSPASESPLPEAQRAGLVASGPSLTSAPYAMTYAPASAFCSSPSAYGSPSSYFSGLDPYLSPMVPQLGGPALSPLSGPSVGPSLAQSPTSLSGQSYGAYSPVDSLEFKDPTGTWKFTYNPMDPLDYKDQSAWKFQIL
# In short: as §1
# ETV1 = ETV1 (Homo sapiens, UniProt P50549 1-477); details: protein: recombinant; tags: N-terminal GST; dsDNA, one strand shown
# Sequence of ETV1 (P50549 whole entry): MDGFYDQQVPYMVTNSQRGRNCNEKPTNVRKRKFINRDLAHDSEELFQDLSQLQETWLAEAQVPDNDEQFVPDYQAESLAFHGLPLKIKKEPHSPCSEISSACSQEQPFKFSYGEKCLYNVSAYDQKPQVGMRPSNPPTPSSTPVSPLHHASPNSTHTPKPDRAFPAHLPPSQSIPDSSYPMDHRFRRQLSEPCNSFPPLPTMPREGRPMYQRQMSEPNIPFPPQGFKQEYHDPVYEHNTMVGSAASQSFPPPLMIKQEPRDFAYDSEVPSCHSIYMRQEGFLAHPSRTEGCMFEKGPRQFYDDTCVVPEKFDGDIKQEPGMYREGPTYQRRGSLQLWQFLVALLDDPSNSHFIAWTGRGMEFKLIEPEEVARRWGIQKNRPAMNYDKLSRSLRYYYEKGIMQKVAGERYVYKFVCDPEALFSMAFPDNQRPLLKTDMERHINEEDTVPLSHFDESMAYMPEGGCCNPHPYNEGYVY
# In short: as §1
# ERF = biological target: T6, ERF (Homo sapiens, UniProt P50548 1-548); details: protein: recombinant; tags: N-terminal GST; dsDNA, one strand shown
# T6 sequence: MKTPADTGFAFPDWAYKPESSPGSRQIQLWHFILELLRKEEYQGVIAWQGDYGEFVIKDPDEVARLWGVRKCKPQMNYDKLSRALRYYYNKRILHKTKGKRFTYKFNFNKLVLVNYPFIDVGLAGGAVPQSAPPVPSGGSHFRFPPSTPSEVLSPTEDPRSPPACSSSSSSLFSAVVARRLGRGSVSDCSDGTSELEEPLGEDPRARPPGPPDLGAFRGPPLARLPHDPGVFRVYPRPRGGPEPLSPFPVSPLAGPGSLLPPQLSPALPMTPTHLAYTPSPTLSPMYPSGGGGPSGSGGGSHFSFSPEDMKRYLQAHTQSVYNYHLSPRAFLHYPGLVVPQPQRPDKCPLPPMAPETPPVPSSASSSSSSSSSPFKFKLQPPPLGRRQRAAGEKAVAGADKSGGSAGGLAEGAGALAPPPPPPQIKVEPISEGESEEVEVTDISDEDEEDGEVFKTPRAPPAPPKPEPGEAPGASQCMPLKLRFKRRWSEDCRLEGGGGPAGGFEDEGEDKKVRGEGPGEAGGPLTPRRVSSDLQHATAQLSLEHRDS
# In short: as §1
# ETV3L = biological target: T7, ETV3L (Homo sapiens, UniProt Q6ZN32 1-361); details: protein: recombinant; tags: N-terminal GST; dsDNA, one strand shown
# T7 sequence: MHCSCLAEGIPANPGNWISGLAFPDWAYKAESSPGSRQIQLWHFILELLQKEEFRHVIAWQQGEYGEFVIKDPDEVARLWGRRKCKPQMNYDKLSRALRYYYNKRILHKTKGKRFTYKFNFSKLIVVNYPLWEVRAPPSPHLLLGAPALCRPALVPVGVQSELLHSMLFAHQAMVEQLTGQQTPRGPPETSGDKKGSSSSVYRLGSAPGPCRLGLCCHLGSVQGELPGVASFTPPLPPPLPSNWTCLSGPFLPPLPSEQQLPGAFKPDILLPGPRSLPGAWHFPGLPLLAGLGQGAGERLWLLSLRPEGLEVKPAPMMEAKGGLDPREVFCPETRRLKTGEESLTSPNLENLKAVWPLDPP
# In short: as §1
# ETS2 = biological target: T8, ETS2 (Homo sapiens, UniProt P15036 1-469); details: protein: recombinant; tags: N-terminal GST; dsDNA, one strand shown
# T8 sequence: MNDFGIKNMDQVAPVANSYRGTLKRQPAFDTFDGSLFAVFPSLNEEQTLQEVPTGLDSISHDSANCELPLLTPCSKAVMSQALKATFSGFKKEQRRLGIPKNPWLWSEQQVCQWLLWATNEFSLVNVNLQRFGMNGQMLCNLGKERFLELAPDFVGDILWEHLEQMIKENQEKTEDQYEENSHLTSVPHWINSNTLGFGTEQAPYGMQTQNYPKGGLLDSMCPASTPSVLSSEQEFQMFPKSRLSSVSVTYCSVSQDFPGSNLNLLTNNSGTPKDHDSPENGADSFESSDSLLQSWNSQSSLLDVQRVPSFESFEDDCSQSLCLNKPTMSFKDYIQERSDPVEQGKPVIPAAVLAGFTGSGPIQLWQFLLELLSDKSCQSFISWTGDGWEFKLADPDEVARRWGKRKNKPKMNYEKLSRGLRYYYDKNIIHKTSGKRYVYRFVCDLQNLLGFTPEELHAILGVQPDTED
# In short: as §1
# SPDEF = biological target: T9, SPDEF (Homo sapiens, UniProt O95238 1-335); details: protein: recombinant; tags: N-terminal GST; dsDNA, one strand shown
# T9 sequence: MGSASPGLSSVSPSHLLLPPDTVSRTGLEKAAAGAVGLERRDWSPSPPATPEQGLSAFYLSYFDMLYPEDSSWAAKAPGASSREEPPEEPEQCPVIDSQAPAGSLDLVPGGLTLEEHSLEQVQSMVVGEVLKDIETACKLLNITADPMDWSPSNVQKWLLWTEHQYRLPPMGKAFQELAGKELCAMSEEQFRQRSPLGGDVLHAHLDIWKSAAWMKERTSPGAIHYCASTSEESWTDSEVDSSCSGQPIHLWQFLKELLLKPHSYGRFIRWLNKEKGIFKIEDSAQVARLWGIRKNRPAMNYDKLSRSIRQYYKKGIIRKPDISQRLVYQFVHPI
# In short: as §1
# ETV7 = biological target: T10, ETV7 (Homo sapiens, UniProt Q9Y603 1-341); details: protein: recombinant; tags: N-terminal GST; dsDNA, one strand shown
# T10 sequence: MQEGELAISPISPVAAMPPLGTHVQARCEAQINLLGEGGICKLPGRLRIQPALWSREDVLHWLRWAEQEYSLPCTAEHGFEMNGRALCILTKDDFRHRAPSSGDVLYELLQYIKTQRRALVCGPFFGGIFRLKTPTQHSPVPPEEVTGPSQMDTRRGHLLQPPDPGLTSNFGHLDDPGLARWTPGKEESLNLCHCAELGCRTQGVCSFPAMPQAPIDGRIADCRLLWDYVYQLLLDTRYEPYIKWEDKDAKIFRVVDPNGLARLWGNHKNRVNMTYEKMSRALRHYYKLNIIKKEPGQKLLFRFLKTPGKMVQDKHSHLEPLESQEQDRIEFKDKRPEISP
# In short: as §1
# ELF5 = biological target: T11, ELF5 (Homo sapiens, UniProt Q9UKW6-2 1-255); details: protein: recombinant; tags: N-terminal GST; dsDNA, one strand shown
# T11 sequence: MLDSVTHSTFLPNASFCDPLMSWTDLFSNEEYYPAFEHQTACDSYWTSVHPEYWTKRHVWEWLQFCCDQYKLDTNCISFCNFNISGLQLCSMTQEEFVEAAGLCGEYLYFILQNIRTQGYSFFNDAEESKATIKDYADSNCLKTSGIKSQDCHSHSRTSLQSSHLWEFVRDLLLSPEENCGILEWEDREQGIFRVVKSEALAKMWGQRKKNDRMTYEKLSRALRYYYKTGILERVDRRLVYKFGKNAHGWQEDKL
# In short: as §1
# ETV3 = biological target: T12, ETV3 (Homo sapiens, UniProt P41162-2 1-143); details: protein: recombinant; tags: N-terminal GST; dsDNA, one strand shown
# T12 sequence: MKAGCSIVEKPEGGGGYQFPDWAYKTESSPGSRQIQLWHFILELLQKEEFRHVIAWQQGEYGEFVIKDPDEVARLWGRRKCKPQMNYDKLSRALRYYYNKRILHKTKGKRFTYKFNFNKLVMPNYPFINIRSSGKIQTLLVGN
# In short: as §1
# ETV6 = ETV6 (Homo sapiens, UniProt P41212 1-452); details: protein: recombinant; tags: N-terminal GST; dsDNA, one strand shown
# Sequence of ETV6 (P41212 whole entry): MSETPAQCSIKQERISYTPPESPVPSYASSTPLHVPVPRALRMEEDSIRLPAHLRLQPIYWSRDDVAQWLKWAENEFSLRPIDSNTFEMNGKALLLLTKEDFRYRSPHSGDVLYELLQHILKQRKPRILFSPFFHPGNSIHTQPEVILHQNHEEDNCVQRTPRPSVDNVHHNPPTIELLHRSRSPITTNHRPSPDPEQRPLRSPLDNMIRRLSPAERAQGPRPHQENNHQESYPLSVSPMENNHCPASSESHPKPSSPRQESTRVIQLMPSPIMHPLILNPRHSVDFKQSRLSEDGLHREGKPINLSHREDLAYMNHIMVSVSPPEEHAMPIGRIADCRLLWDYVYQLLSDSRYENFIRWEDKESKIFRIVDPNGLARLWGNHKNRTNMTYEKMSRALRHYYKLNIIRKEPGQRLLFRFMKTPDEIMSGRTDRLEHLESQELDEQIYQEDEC
# In short: as §1
sequence,measurement,setting,value
CTATCC,binding signal,FEV,"1.39 fold enrichment (6-mer frequency, TF over GST control)"
same,binding signal,ETV5,"1.49 fold enrichment (6-mer frequency, TF over GST control)"
same,binding signal,HSF1,"1.25 fold enrichment (6-mer frequency, TF over GST control)"
same,binding signal,SPIC,"1.36 fold enrichment (6-mer frequency, TF over GST control)"
same,binding signal,ELF4,"1.34 fold enrichment (6-mer frequency, TF over GST control)"
same,binding signal,ELK4,"1.56 fold enrichment (6-mer frequency, TF over GST control)"
same,binding signal,ETV2,"1.49 fold enrichment (6-mer frequency, TF over GST control)"
same,binding signal,ELF3,"1.31 fold enrichment (6-mer frequency, TF over GST control)"
same,binding signal,CRX,"1.31 fold enrichment (6-mer frequency, TF over GST control)"
same,binding signal,ETV1,"1.36 fold enrichment (6-mer frequency, TF over GST control)"
same,binding signal,ERF,"1.38 fold enrichment (6-mer frequency, TF over GST control)"
same,binding signal,ETV3L,"1.4 fold enrichment (6-mer frequency, TF over GST control)"
same,binding signal,ETS2,"1.35 fold enrichment (6-mer frequency, TF over GST control)"
same,binding signal,SPDEF,"1.63 fold enrichment (6-mer frequency, TF over GST control)"
same,binding signal,ETV7,"1.46 fold enrichment (6-mer frequency, TF over GST control)"
same,binding signal,ELF5,"1.45 fold enrichment (6-mer frequency, TF over GST control)"
same,binding signal,ETV3,"1.27 fold enrichment (6-mer frequency, TF over GST control)"
same,binding signal,ETV6,"1.32 fold enrichment (6-mer frequency, TF over GST control)"
